This note sets out measurements from PubChem BioAssay.

Values without a mark were called inactive. No rule for the calls is given here.

Sequence of Pantothenate synthetase (Mycobacterium tuberculosis (strain ATCC 25618 / H37Rv)) (P9WIL5 whole entry, looked up): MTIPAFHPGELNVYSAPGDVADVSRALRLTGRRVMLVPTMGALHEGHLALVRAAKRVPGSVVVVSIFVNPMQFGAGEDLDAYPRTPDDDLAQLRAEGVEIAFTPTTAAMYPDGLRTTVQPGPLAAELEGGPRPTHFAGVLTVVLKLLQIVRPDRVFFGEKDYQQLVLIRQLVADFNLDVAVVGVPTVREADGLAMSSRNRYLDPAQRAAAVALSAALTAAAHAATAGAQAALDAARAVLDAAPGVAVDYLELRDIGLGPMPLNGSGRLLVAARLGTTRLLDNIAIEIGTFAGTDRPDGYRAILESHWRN

The assay has as its target Pantothenate synthetase (Mycobacterium tuberculosis (strain ATCC 25618 / H37Rv)) (UniProt P9WIL5). As to the kind of experiment: Coupled enzyme confirmation of inhibitors against recombinant Mtb PanC (AID 375).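 Also: 0% = full reaction with vehicle and 100% = no enzyme background.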 The note with it: coupled enzyme assay; at 10 µM, hits give high values.
Take `COc1ccc(C(=O)Nc2nncs2)c(OC)c1`: the inhibition (in general, the change of the read-out against control, counted positive when it falls) was 3%.

On to `CCN(CC)CC(=O)Nc1ccc(-c2nc3cc(NC(=O)CN(CC)CC)ccc3o2)cc1`, for which the inhibition is 7%.

`CN(C)CCN1C(=O)C(O)=C(C(=O)c2cc3ccccc3o2)C1c1ccc(N(C)C)cc1` (configuration not stated): the inhibition is 0%.

Take `CCOC(=O)C1=C(CC)Nc2ccccc2N=C1NC(=O)Cn1cnc2ccccc2c1=O`: the inhibition was 0%.

Regarding `O=C(NCc1ccco1)C1(S(=O)(=O)c2ccc(Cl)cc2)CC1`, the inhibition is 0%.

Turning to `COc1ccc(-c2nnc(SC(C)C(=O)Nc3nccs3)n2-c2ccccc2)cc1OC` (configuration not stated), the inhibition was 0%.

As for `Cc1nnc(SCC(=O)Nc2sc3c(c2C#N)CCCC3)[nH]c1=O`, the inhibition was 0%.

Consider `CC(C)(C)C(=O)CCN1C(=O)C2(OCCO2)c2ccccc21`, for which the inhibition is 0%.

With `Cn1c(=O)[nH]c(=O)c2c1nc(N1CCOCC1)n2CC(O)COc1ccc2ccccc2c1` (configuration not stated), the inhibition is 0%.

`CCN(CC)CCCn1c(=S)[nH]c2cc(Cl)ccc2c1=O`: the inhibition was 0%.

As for `Nc1cc(N)nc(SCc2ccccc2)n1`, the inhibition was 0%.

As to `CCN(CC)C(=O)C1CCCc2c1[nH]c1ccc(Cl)cc21` (configuration not stated), the inhibition was 0%.

Regarding `CCOC(=O)C1(c2ccccc2)NC(c2ccc(N(C)C)cc2)C2C(=O)N(C)C(=O)C21` (configuration not stated), the inhibition was 0%.

Consider `Cc1nnc(SCCn2c(N3CCC(Cc4ccccc4)CC3)nc3c2c(=O)[nH]c(=O)n3C)s1`, for which the inhibition is 2%.

Take `Cc1nnc(SCC(=O)N(C(C)C)C(C)C)nc1C`: the inhibition is 7%.

On to `CCOC(=O)c1c(NC(=O)Cn2c(C)nc3ccccc32)sc2c1CCC2`, for which the inhibition is 0%.

Regarding `COCCCN1C(=O)C(=O)/C(=C(/O)c2ccc(OC)cc2)C1c1ccc(O)c(OC)c1` (configuration not stated), the inhibition was 0%.

For the compound `CCCCCCn1c(CN2CCN(Cc3ccccc3)CC2)nc2c1c(=O)n(C)c(=O)n2C`, the inhibition was 10%.

Consider `O=C(CSc1nnnn1-c1ccc2c(c1)OCO2)NCc1cccs1`, for which the inhibition is 0%.

With `CCOC(=O)c1sc(NS(=O)(=O)c2ccc(NC(C)=O)cc2)nc1C`, the inhibition is 0%.

Consider `Cc1cc(C)nc(NC(=O)c2ccc(OC(C)C)cc2)n1`, for which the inhibition was 0%.

Turning to `Cc1cccc(N(C)C(=O)c2coc(=O)c3ccccc23)c1`, the inhibition was 0%.
